This passage reports outcome results from PubChem BioAssay (NCATS).

Results filed as inconclusive are left out. The source made the active and inactive calls. Calls follow the shape of the dose curve; as a rule, active = well fitted curve in the direction sought with a large enough effect; inconclusive = small, poorly fitted or top-dose-only effect, or another doubt; inactive = no such curve, though single readings can be large; an effect the other way counts as inactive or inconclusive.

The first assay in a line: Cell Viability - LYMP2-003 (AID 965).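 Also: cells exposed to compounds for 24 h before reading; nearly all actives have a fitted effect of over 50% in size.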 Conditions: LYMP2-003 lymphoblastoid cell viability; series mostly up to 92.2 µM. Put shortly: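 Seed 2500 lymphoblastoid cells/well; incubate 5 hr, 37 C; add compounds; incubate 24 hr, 37 C; add CellTiter-Glo, 30 min RT; read luminescence. AC50 from Hill fit.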
Consider `CC(=O)Nc1ccc(C(=O)O)cc1`, for which the compound was classed as inactive.

Consider `CCCC(O)C(CC)CO` (stereo unspecified), for which the compound was called inactive.

For `O=C(c1ccccc1)C(O)c1ccccc1` (stereo unspecified), the compound was called inactive.

For the compound `FC(F)(F)C(Cl)Br` (stereo unspecified), the compound was called inactive.

As to `CCCCCC(N)=O`, the outcome was inactive.

`COc1ccc(O)cc1`: the result was inactive.

For `CCCCCCCC(=O)OCC(COC(=O)CCCCCCC)OC(=O)CCCCCCC`, the compound was called inactive.

Consider `O=C1C(c2[nH]c3ccccc3c2O)=Nc2ccccc21`, for which the result was inactive.

As to `C=CCNC(N)=S`, the outcome was inactive.

For the compound `Cc1c(N(C)C)c(=O)n(-c2ccccc2)n1C`, the result was inactive.

A further assay in a line: Cell Viability - LYMP2-004 (AID 966).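 Also: cells exposed to compound for 24 h; nearly all actives have a fitted effect of over 65% in size.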 Conditions: LYMP2-004 lymphoblastoid cell viability, qHTS; series mostly up to 92.2 µM. Put shortly:
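Human lymphoblastoid cells (2500/well) in complete medium were treated with compounds for 24 hr at 37 C, then intracellular ATP was measured by CellTiter-Glo luminescence. AC50 values came from Hill-equation fits of concentration-response data.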
(Quantitative high-throughput screening tests each substance at several concentrations.)
As for `CC(=O)Nc1ccc(C(=O)O)cc1`, the compound was called inactive.

Regarding `CCCC(O)C(CC)CO` (stereo unspecified), the compound was called inactive.

As for `O=C(c1ccccc1)C(O)c1ccccc1` (stereo unspecified), the compound was called inactive.

In the case of `FC(F)(F)C(Cl)Br` (stereo unspecified), the compound was called inactive.

As for `CCCCCC(N)=O`, the result was inactive.

Regarding `COc1ccc(O)cc1`, the compound was classed as inactive.

As for `CCCCCCCC(=O)OCC(COC(=O)CCCCCCC)OC(=O)CCCCCCC`, the compound was classed as inactive.

For `O=C1C(c2[nH]c3ccccc3c2O)=Nc2ccccc21`, the outcome was inactive.

In the case of `O=C1c2cccc(O)c2C(=O)c2c(O)cccc21`, the compound was called inactive.

Consider `C=CCNC(N)=S`, for which the call was inactive.

As for `Cc1c(N(C)C)c(=O)n(-c2ccccc2)n1C`, the outcome was inactive.
